Experimental data published in PubChem BioAssay AID743398 (Broad Institute, 2014).
The whole screen tested about 300,000 compounds, of which about 3,600 (1.2%) were called active. For the sample, actives were picked, then their nearest neighbours and some compounds at random. Unmarked numbers belong to inactive results. Cut-off read from the data, not from the text of the source: active = activation above about 30% (passing the limit was not always enough); inconclusive = no clear call, values can overlap the other calls.

Assay: Wnt/beta-catenin pathway activators, primary screen, cell-based, plate reader, single point (AID 743398);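 note: 0% = neutral control wells and 100% = positive control wells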
Details: Wnt/beta-catenin reporter cell assay, activator, at 9.35 µM, stronger effect = higher value

| Structure (SMILES) | activation |
| --- | --- |
| COc1ccc(/C=N/NS(=O)(=O)c2ccc(NC(C)=O)cc2)cc1 | 0.428% |
| CCCCCCCCN1C(=O)[C@@H](CC(=O)NCc2ccccc2)C[C@@]2(C(=O)OC)C1=C[C@H](C(C)(C)C)O[C@@H]2C | -15% |
| Cc1cc(Br)cn2c(Cc3ccccc3C(F)(F)F)c(-c3ccc(C#N)cc3)nc12 | -2.44% |
| COc1cccc(-c2cc(CNC(=O)[C@@H](Cc3ccccc3)NC(=O)[C@H]3O[C@@H](n4cnc(C(N)=O)n4)[C@H](O)[C@@H]3O)no2)c1 | -3.63% |
| O=C(c1cc(-c2ccc(O)cc2)on1)N1CCOCC1 | 19.9% |
| NC(c1ccccc1)c1csc(NC(=O)Nc2cccc(C(F)(F)F)c2)n1 (centres undefined) | -0.452% |
| Cc1cc(C)cc(NC(=O)N(C)Cc2ccccc2)c1 | 46% (active) |
| CCN1C(=O)[C@@H]2[C@@H]3CN(S(=O)(=O)c4ccccc4C)[C@@H](c4ccc(Cl)cc4)[C@@H]3C(=O)C[C@@H]2C1=O | -1.76% |
| COc1ccc2nc(N3CCN(C(=O)c4ccc([N+](=O)[O-])o4)CC3)sc2c1 | 2.35% |
| CCc1c(C)nc2cc(C)[nH]n2c1=O | -2.02% |
| O=C(CNC(=O)c1ccc(F)cc1)c1ccccc1 | 12.3% |
| O=S(=O)(Nc1ccc2nc(-c3ccco3)[nH]c2c1)c1ccccc1 | 37.5% (active) |
| Cc1ccc(OCC(=O)Nn2cnc3ccccc32)cc1 | -2.76% |
| COc1cccc(-c2cnc3c(NC(C)=O)cc(-c4cc(F)ccc4OC)cn23)c1 | -0.939% |
| CC(=O)Nc1ccc(-c2nc3ccccc3o2)cc1 | 62% (active) |
| OCCC#Cc1ccc(N2C(c3ccsc3)=Cc3ccc(F)cc3C2c2c[nH]c3ccccc23)cc1 (centres undefined) | -4.42% |
| O=C(NCc1ccccc1)[C@H]1CCCN1C(=O)[C@H]1CCCN1C(=O)c1cc(F)cc(F)c1 | 0.924% |
| Brc1ccc(-c2noc(-c3ccccc3)n2)o1 | 43.9% (active) |
| Cc1ccc(-c2nc(-c3ccncc3)no2)c(C)c1 | 0.571% |
| CO/N=C/CC(=O)c1ccc(OC)cc1 | 61.5% (active) |

| Structure (SMILES) | activation |
| --- | --- |
| CCOc1ccc(C2C(C#N)=C(N)N(N(C)C)C3=C2C(=O)CCC3)cc1 (centres undefined) | 6.29% |
| O=[N+]([O-])c1cc(C(F)(F)F)ccc1NN=C1CCCC1 | 6.33% |
| Cc1nc(NC(=O)C2CCCCC2)sc1C | 37.5% (active) |
| Cc1c(NC(=O)Nc2ccccc2)cccc1[N+](=O)[O-] | 1.75% |
| CCn1c(C)cc(=O)cc1-c1ccc(Cl)cc1 | 2.88% |
| O=C(O)/C=C/C(=O)Nc1ccc(F)cc1F | -1.57% |
| COc1ccc(O)c(/C=N/N=C/c2cccc([N+](=O)[O-])c2)c1 | 5.49% |
| C[C@H](O)[C@@H]1CN2CCc3ccc(-c4ccc5c(c4)OCO5)cc3[C@@H]2C[C@@H]1N(C)C(=O)C1CCCCC1 | 23.5% |
| Cc1cccc(-c2cnc(C(O)c3ccc4ccccc4c3)[nH]2)c1 (centres undefined) | -0.607% |
| Cc1ccc(-n2ncc3c(Nc4cccc(C(=O)O)c4)ncnc32)cc1 | 42.2% (active) |
| O=C(O)c1cc([N+](=O)[O-])c(Nc2cccc3ccccc23)c([N+](=O)[O-])c1 | 0.153% |
| COc1cccc(CNC(=O)[C@H]2CCCN2C(=O)[C@H]2CCCN2C(=O)c2cc(F)cc(F)c2)c1 | -1.85% |
| Cc1cc(C)cc(NC(=O)CSc2ccccc2)c1 | -7.62% |
| CC(=O)Nc1cnc(-c2ccc(O)cc2C)cn1 | -0.836% |
| CC(C)CCNC(=O)c1[nH]c(C(F)(F)F)nc1-c1ccccc1 | -0.284% |
| COc1ccc(-c2cnc3c(c2)C(=O)N([C@H](C)CO)C[C@@H](C)[C@H](CN(C)Cc2ccccc2)O3)cc1 | -0.613% |
| COc1ccccc1C1/C(=C(/O)c2ccc(OC(C)C)cc2)C(=O)C(=O)N1c1cc(C)on1 (centres undefined) | -12% |
| O=C(NCC(=O)N(CC1CCCO1)C(C(=O)NC1CCCCC1)c1ccccc1)c1ccco1 (centres undefined) | -4.62% |
| COC(=O)c1cc2c(c3c4ccccc4n(S(=O)(=O)c4cccc(C)c4)c13)C(=O)N(Cc1ccccc1)C2 | -4.66% |
| COC(=O)c1sc(-c2ccc(C(C)(C)C)cc2)cc1NC(=O)/C=C/C(=O)O | 34.5% (active) |

| Structure (SMILES) | activation |
| --- | --- |
| C=CCc1cccc2cc(C(=O)Nc3ccc(NC(C)=O)cc3)c(=O)oc12 | 39.5% (active) |
| Cn1c(-c2ccc(C(=O)c3ccccc3)s2)nc2ccccc21 | 44.9% (active) |
| CS(=O)(=O)c1ccc(Cl)c(NC(=O)Nc2ccccc2)c1 | 1.45% |
| COC(=O)C1=C(C)N(Cc2cccc(C(F)(F)F)c2)C(=NCc2cccc(C(F)(F)F)c2)NC1c1ccccc1C(F)(F)F (centres undefined) | -4.8% |
| CCCCCc1c(Cc2ccccc2)ncn1CCc1ccccc1OC | -9.51% |
| O=C(Oc1ccc(-c2nc(-c3ccccn3)no2)cc1)c1ccccc1 | 1.55% |
| Clc1cccc2c1C1CC2CCN1Cc1ccccc1 (centres undefined) | -2.22% |
| O=C(NC(=O)N1CCOCC1)c1ccccc1 | -2.28% |
| CN(C)C(=O)c1cccc(-c2cnc3sc(NCc4ccc5c(c4)OCO5)nn23)c1 | -6.39% |
| CC1(C(=O)Nc2cccc3c2CCCC3)CCN1C(=O)C1(c2ccccc2)CC1 (centres undefined) | -1.58% |
| O=C(N[C@H](Cc1ccccc1)C(=O)N1CCCN(Cc2cccs2)CC1)[C@H]1O[C@@H](n2ccc(=O)[nH]c2=O)[C@H](O)[C@@H]1O | 2.26% |
| COc1ccc(OC)c(C(O)c2nc3ccccc3n2C)c1 (centres undefined) | -0.171% |
| CCc1nc2ccc(C(=O)NC3CCN(Cc4ccccc4)CC3)cn2c1N(CC)CCOC | -0.563% |
| CCOc1ccc(Cl)cc1-c1cc(C(=O)NCc2cccs2)[nH]n1 | -2.6% |
| CCCCNC(=O)C[C@@H]1C[C@@]2(C(=O)OCC)CCC=C2N(Cc2cccc3ccccc23)C1=O | -1.83% |
| CCOc1cc(/C=C2/C(=N)N3OC(C)=CC3=NC2=O)ccc1OC | 39.2% (active) |
| CCOc1cccc(/C=C/c2ccc3ccccc3n2)c1OC(C)=O | 7.85% |
| C=CCNC(=O)/C=C/c1ccc(C(C)C)cc1 | 42.6% (active) |
| COc1cc(/C=N\Nc2nc(-c3cccs3)c(NC(C)=O)s2)ccc1O | 7.87% |
